Measurements: ChEMBL document CHEMBL1157539, “Thousands of chemical starting points for antimalarial lead identification” (Nature, 2010)

How the values were obtained:
Assay type in all cases: functional
Plasmodium falciparum [1] = assay: GSK_TCMDC: Inhibition of Plasmodium falciparum 3D7 in whole red blood cells, using parasite LDH activity as an index of growth. Test compounds present at 2uM
Plasmodium falciparum [2] = assay: GSK_TCMDC: Inhibition of Plasmodium falciparum Dd2 in whole red blood cells, using parasite LDH activity as an index of growth. Test compounds present at 2uM
HepG2 = assay: GSK_TCMDC: Percent inhibition of human HepG2 cell line. Test compounds present at 10uM.

Row | SMILES | Inhibition (Plasmodium falciparum [1]) [%] | Inhibition (Plasmodium falciparum [2]) [%] | Inhibition (HepG2) [%]
1 | Clc1ccc2c(NN=Cc3cccs3)ccnc2c1 | 100 | 96 | 0
2 | COc1c(CNCCCCCCNCc2c(OC)c(OC)c3ccccc3c2OC)c(OC)c2ccccc2c1OC.CS(=O)(=O)O | 96 | 98 | 100
3 | Nc1ncc(-c2cccc(CCN3CCOCC3)c2)cc1-c1nc2cc(Br)ccc2[nH]1.O=C(O)C(F)(F)F | 100 | 98 | 60
4 | O=C(O)C(F)(F)F.OC1CCCN(Cc2cccc(-c3ccc(-c4nc5cc(C(F)(F)F)ccc5[nH]4)cc3)c2)C1 (stereo not given) | 100 | 91 | 27
5 | CCCC(C)N(Cc1ccc(C(C)(C)C)cc1)C(=O)c1ccc(OC)cc1 (stereo not given) | 100 | 98 | 7
6 | CC(C)NCc1ccc(-c2ccc(-c3nc4cc(C(F)(F)F)ccc4[nH]3)cc2)cc1.O=C(O)C(F)(F)F | 100 | 98 | 16
7 | COc1ccccc1-c1cccc(CNC2CCN(CC3Cn4c(=O)ccc5ccc(F)c3c54)CC2)c1.O=C(O)C(F)(F)F (stereo not given) | 91 | 0 | 30
8 | Cc1cc(Cl)c(S(=O)(=O)N(C)c2ccccc2)cc1OCC(=O)NC1CCCCC1 | 99 | 94 | 3
9 | O=C(Nc1cc(C(F)(F)F)ccc1-n1cncn1)C1(c2ccccc2)CC1 | 100 | 100 | 11
10 | Cc1cccc(Cn2c(C(N)=O)nn(-c3ccc([N+](=O)[O-])cc3C#N)c2=S)c1 | 100 | 48 | 1
